# Assay results taken from the antibiotic and cytotoxicity screens of Wong et al. (2023).
# Hit rate of the full screen: of about 39,000 compounds, about 1,500 (3.8%) were called active. Shown is part of a subset that was picked to be rich in actives.
# Test system: HSkMC (human skeletal muscle cells)
# Assay: cytotoxicity call (relative viability < 0.9)
# Settings: 10 µM
row,Structure (SMILES),cytotoxicity call
1,COc1ccc(-c2oc3c(CC=C(C)C)c(O[C@@H]4O[C@H](CO)[C@@H](O)[C@H](O)[C@H]4O)cc(O)c3c(=O)c2O[C@@H]2O[C@@H](C)[C@H](O)[C@@H](O)[C@H]2O)cc1,active
2,COc1ccc(CN(C)C[C@H]2Oc3c(NC(=O)C4CCOCC4)cccc3C(=O)N([C@H](C)CO)C[C@@H]2C)cc1,inactive
3,C[C@@H]1CN([C@@H](C)CO)C(=O)Cc2cc(NC(=O)Nc3cccc4ccccc34)ccc2O[C@H]1CN(C)C(=O)Nc1ccc(C(F)(F)F)cc1,inactive
4,C[C@@H]1CCCCO[C@H](CN(C)Cc2ccc(Cl)c(Cl)c2)[C@H](C)CN([C@@H](C)CO)C(=O)c2cc(NC(=O)Cc3ccccc3)ccc2O1,inactive
5,C[C@@H]1CN([C@@H](C)CO)C(=O)Cc2cc(NC(=O)CCC(F)(F)F)ccc2O[C@H]1CN(C)S(=O)(=O)c1ccccc1,inactive
6,O=c1ccoc2cc(O)c([C@H]3O[C@H](CO)[C@@H](O)[C@H](O)[C@@H]3O)c(O)c12,inactive
7,C[C@H](O)C(=O)Nc1c(I)c(C(=O)NC(CO)CO)c(I)c(C(=O)NC(CO)CO)c1I,inactive
8,CC(C)(O)C#Cc1ccc([C@H]2[C@@H](CO)N3CCCCN(S(C)(=O)=O)C[C@@H]23)cc1,inactive
9,COc1ccc2c3c(n(c2c1)C)[C@@H](CO)N(CC1CCOCC1)C[C@]13CCN(CC1)C(=O)c1cnccn1,inactive
10,O[C@@H](COc1cccc2ncccc12)CN1CCN([C@@H]2c3ccccc3[C@@H]3[C@H](c4ccccc42)C3(F)F)CC1,active
11,C[C@@H]1CN([C@@H](C)CO)C(=O)c2cccc(NC(=O)C3CCCCC3)c2O[C@H]1CN(C)Cc1ccc(C(F)(F)F)cc1,inactive
12,O=C1CN(S(=O)(=O)Cc2ccccc2)C[C@@H]2[C@@H](c3ccc(C#Cc4cccc(F)c4)cc3)[C@@H](CO)N12,active
13,COc1ccc(C#Cc2cnc3c(c2)C(=O)N([C@@H](C)CO)C[C@@H](C)[C@H](CN(C)C(=O)CN(C)C)O3)cc1,inactive
14,C[C@H]1CN([C@@H](C)CO)C(=O)c2cccc(NS(=O)(=O)c3ccc(F)cc3)c2O[C@@H]1CN(C)S(=O)(=O)c1cn(C)cn1,inactive
15,C[C@@H]1CN([C@@H](C)CO)C(=O)c2cc(NS(=O)(=O)c3ccc(Cl)cc3)ccc2O[C@@H](C)CCCCO[C@@H]1CN(C)Cc1ccc(C(F)(F)F)cc1,inactive
16,CC(C)NC(=O)N(C)C[C@H]1Oc2c(NC(=O)C3CCOCC3)cccc2C(=O)N([C@@H](C)CO)C[C@H]1C,inactive
17,Cc1ccc(-c2ccc3c(c2)O[C@@H](CN(C)C(=O)Nc2ccc(C(F)(F)F)cc2)[C@H](C)CN([C@H](C)CO)S3(=O)=O)cc1,active
18,C[C@H](CCC(=O)NCC(=O)NCCS(=O)(=O)O)[C@H]1CC[C@H]2[C@@H]3[C@H](O)C[C@@H]4C[C@H](O)CC[C@]4(C)[C@H]3C[C@H](O)[C@]12C,inactive
19,COc1cccc(S(=O)(=O)Nc2ccc3c(c2)[C@H]2C[C@@H](CC(=O)NCCc4ccccc4)O[C@@H](CO)[C@H]2O3)c1,inactive
20,O=C(O)CN1Cc2ccccc2C1=O,inactive
21,C[C@H]1CN([C@@H](C)CO)C(=O)c2cc(NC(=O)Nc3ccc(C(F)(F)F)cc3)ccc2O[C@@H]1CN(C)CC1CCCCC1,inactive

row,Structure (SMILES),cytotoxicity call
1,C[C@H](CO)N1C[C@H](C)[C@@H](CN(C)C(=O)Nc2ccccc2F)Oc2ncc(Br)cc2C1=O,inactive
2,COc1ccc(S(=O)(=O)N(C)C[C@@H]2Oc3c(NS(=O)(=O)c4cn(C)cn4)cccc3C(=O)N([C@@H](C)CO)C[C@@H]2C)cc1,inactive
3,CO[C@@H](CN(C)S(=O)(=O)c1cccc(Cl)c1)[C@@H](C)CN([C@H](C)CO)S(=O)(=O)c1ccc(Cl)cc1,inactive
4,C[C@@H]1CN([C@@H](C)CO)C(=O)c2cc(NS(=O)(=O)c3ccc(F)cc3)ccc2O[C@H]1CN(C)Cc1ccc(-c2ccccc2)cc1,inactive
5,COc1ccc(S(=O)(=O)Nc2ccc3c(c2)C(=O)N([C@H](C)CO)C[C@H](C)[C@@H](CN(C)C(=O)Nc2ccccc2)OCCCC[C@@H](C)O3)cc1,inactive
6,C[C@@H]1CN([C@H](C)CO)C(=O)c2cc(NC(=O)Nc3ccc(C(F)(F)F)cc3)ccc2O[C@H]1CN(C)C(=O)Nc1cccc2ccccc12,inactive
7,CC(=O)Nc1ccc(S(=O)(=O)CCO)cc1,inactive
8,CNC(=O)CN1CCO[C@H]2CN(C(=O)c3cnccn3)C[C@@H]21,inactive
9,COc1ccc(S(=O)(=O)Nc2ccc3c(c2)C(=O)N([C@H](C)CO)C[C@H](C)[C@H](CN(C)C(=O)Nc2c(C)noc2C)OCCCC[C@H](C)O3)cc1,inactive
10,C[C@@H](NC(=O)C[C@H]1CC[C@@H](NC(=O)CN2CCOCC2)[C@H](CO)O1)c1ccccc1,inactive
11,C[C@H](CO)N1C[C@H](C)[C@@H](CN(C)Cc2ccc(-c3ccccc3)cc2)Oc2ccc(NS(=O)(=O)c3ccccc3)cc2C1=O,inactive
12,C[C@H]1CN([C@@H](C)CO)C(=O)c2cc(NS(=O)(=O)c3ccc(F)cc3)ccc2O[C@H]1CN(C)Cc1ccc(Oc2ccccc2)cc1,inactive
13,COc1ccc(NC(=O)Nc2cccc3c2O[C@@H](CN(C)Cc2ccc(Oc4ccccc4)cc2)[C@@H](C)CN([C@@H](C)CO)C3=O)cc1,inactive
14,N#C[C@@H]1[C@H](c2ccc(C#Cc3ccccn3)cc2)[C@@H](CO)N1C(=O)CN1CCOCC1,inactive
15,C[C@@H]1CCCCO[C@H](CN(C)C(=O)Nc2cccc3ccccc23)[C@H](C)CN([C@H](C)CO)C(=O)c2cc(NS(C)(=O)=O)ccc2O1,inactive
16,C[C@@H]1CN([C@H](C)CO)C(=O)Cc2cc(NC(=O)Cc3ccccc3)ccc2O[C@H]1CN(C)S(=O)(=O)c1cccs1,inactive
17,COc1ccc(NC(=O)Nc2ccc3c(c2)C(=O)N([C@@H](C)CO)C[C@H](C)[C@@H](CN(C)Cc2ccc(C(=O)O)cc2)OCCCC[C@@H](C)O3)cc1,inactive
18,Clc1ccccc1C(c1ccccc1)(c1ccccc1)n1ccnc1,active
19,CN[C@@H]1[C@@H](C)O[C@@H](O[C@H]2[C@H](C)O[C@@H](O[C@@H]3/C(C)=C/C[C@@H]4C[C@@H](C[C@]5(C=C[C@H](C)[C@@H](C(C)C)O5)O4)OC(=O)[C@@H]4C=C(C)[C@@H](O)[C@H]5OC/C(=C\C=C\[C@@H]3C)[C@]54O)C[C@@H]2OC)C[C@H]1OC,active
20,O=C(C[C@@H]1C[C@H]2c3cc(NC(=O)Nc4ccc(C(F)(F)F)cc4)ccc3O[C@H]2[C@H](CO)O1)NCc1ccc(Cl)cc1,active
21,Cc1noc(C)c1S(=O)(=O)Nc1ccc2c(c1)C(=O)N([C@H](C)CO)C[C@H](C)[C@@H](CN(C)Cc1ccc(Oc3ccccc3)cc1)O2,inactive

row,Structure (SMILES),cytotoxicity call
1,Cc1ccc2oc(=O)cc(Cl)c2c1,inactive
2,C[C@@H]1CN([C@@H](C)CO)C(=O)Cc2cc(NS(=O)(=O)c3cccs3)ccc2O[C@@H]1CN(C)S(=O)(=O)c1cccs1,inactive
3,OCCN1CCOCC1,inactive
4,O=C(CCc1cn(CC(=O)N2CCC3(CC2)C(=O)NCN3c2ccccc2)nn1)NO,inactive
5,Cc1ccc(S(=O)(=O)Nc2ccc3c(c2)C(=O)N([C@H](C)CO)C[C@@H](C)[C@@H](CN(C)C(=O)Nc2cccc4ccccc24)O3)cc1,inactive
6,C[C@@H]1CN([C@H](C)CO)C(=O)c2cc(NC(=O)Nc3ccccc3)ccc2O[C@@H](C)CCCCO[C@H]1CN(C)C(=O)C1CCCCC1,inactive
7,C[C@H](CO)N1C[C@H](C)[C@H](CN(C)S(=O)(=O)c2ccc(-n3cccn3)cc2)OCc2cn(nn2)CCCC1=O,inactive
8,Cc1ccc(S(=O)(=O)Nc2cccc3c2O[C@@H](CN(C)S(=O)(=O)c2cccs2)[C@H](C)CN([C@@H](C)CO)C3=O)cc1,inactive
9,C[C@H](CO)N1C[C@H](C)[C@H](CN(C)Cc2ccc(Oc3ccccc3)cc2)Oc2ccc(NC(=O)Nc3ccc(F)cc3)cc2C1=O,active
10,Cc1ccc(S(=O)(=O)Nc2ccc3c(c2)CC(=O)N([C@H](C)CO)C[C@H](C)[C@H](CN(C)Cc2ccc(C(F)(F)F)cc2)O3)cc1,active
11,C[C@@H]1CN([C@H](C)CO)S(=O)(=O)c2ccc(-c3cncnc3)cc2O[C@H]1CN(C)C(=O)c1cccc(F)c1,inactive
12,C[C@@H]1CN([C@@H](C)CO)C(=O)c2cc(NC(=O)CCCN(C)C)ccc2O[C@H]1CN(C)Cc1ccc(C(=O)O)cc1,inactive
13,CN1CCN(C(=O)C[C@H]2C=C[C@H](NC(=O)Nc3ccccc3F)[C@@H](CO)O2)CC1,inactive
14,COc1c(OCCCN2CCOCC2)ccc2c1N=C(NC(=O)c1cnc(N)nc1)N1CCN=C21,inactive
15,COc1ccc(S(=O)(=O)Nc2ccc3c(c2)C(=O)N([C@H](C)CO)C[C@@H](C)[C@H](CN(C)Cc2ccc(C(F)(F)F)cc2)OCCCC[C@@H](C)O3)cc1,inactive
16,Cc1ccc(S(=O)(=O)Nc2ccc3c(c2)C(=O)N([C@H](C)CO)C[C@H](C)[C@H](CN(C)Cc2ccc(-c4ccccc4)cc2)O3)cc1,active
17,C=C(C)C(=O)N1CCC=CC1=O,active
18,C[C@H](CO)N1C[C@H](C)[C@@H](CN(C)C(=O)Nc2cccc3ccccc23)OCCCC[C@H](C)Oc2ccc(NC(=O)Nc3cccc4ccccc34)cc2C1=O,inactive
19,Cc1noc(C)c1S(=O)(=O)Nc1ccc2c(c1)CC(=O)N([C@@H](C)CO)C[C@@H](C)[C@H](CN(C)C(=O)NC(C)C)O2,inactive
